Screening data as filed in PubChem.
A selection: hits, their analogues and other compounds. The true share with any hit is near 13%.
HCV inh: HCV inhibition; AID 651820; 340,000 compounds, 3.4% hits; Huh7.5.1 HCVcc-Cre infection, luciferase reporter, 44 h; Potency, µM (highest dose often 41.8 µM), for inactives: at the highest dose activity change, negative = inhibition, usual class: inhibitors; further: potency means the concentration at half of the fitted maximal effect
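Reporter virus HCVcc-Cre (~0.5 moi) infects cells exposed to compound; seeding density 1,000 cells/well with 4 h settling beforehand. Luminescence, 15 sec read, taken 44 h post-infection following a 15 min RT substrate incubation.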
HCMV antiviral: blocks human cytomegalovirus replication | HFF cells, HCMV-luciferase reporter, 72 h; active compounds read low | activity change, negative = inhibition, % at 57.5 µM | 410,000 compounds, 4.5% hits; in the data active means activity change below about -60%; inconclusive means no clear call, values can overlap the other calls; inactive means above about -39%
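Screen run at 2 compound doses on HFFs infected with reporter HCMV, MOI 1 PFU/cell. Luciferase activity from cell lysates at 72 h post infection gave inhibition relative to buffer-only and Salinomycin wells.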
Pf growth 96h: P. falciparum growth inhibition at 96 hours | P. falciparum luciferase reporter growth, 96 h | Potency, µM (doses to about 28.7 µM), for inactives: at the highest dose activity change, negative = inhibition, hits mostly inhibitors | 320,000 compounds, 6.9% hits; further: potency means the concentration at half of the fitted maximal effect
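Plates of compound plus infected erythrocytes (2% hematocrit, 0.05% parasitemia final) incubate 96 hours, 37 C, 5% CO2. Detection reagent added; reduced luminescence from the parasites' luciferase reporter flags inhibition.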
Pf growth 48h: inhibits P. falciparum growth in the first generation, 48 h; P. falciparum luciferase growth in erythrocytes, 48 h; Potency, µM (series often up to 28.7 µM), for inactives: at the highest dose activity change, negative = inhibition, most hits filed as inhibitors; 310,000 compounds, 5.9% hits; AID 504832; further: potency means the concentration at half of the fitted maximal effect
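In quantitative HTS format, infected erythrocytes bearing luciferase-reporter parasites were treated for a single generation at 37 C. Luminescence after adding detection reagent served as the growth measure.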
Starred values were filed as active, the others as inactive; u = inconclusive; x = no result shown; + = active, no number; ! = not confirmed by another sample; [ ] = another dose, or the depositor's remark. Unless noted, the call rests on the fitted dose curve; in most records, active means well fitted inhibition curve with a large enough effect; inconclusive means small, poorly fitted or top-dose-only effect, or another doubt; inactive means no such curve, though single readings can be large or run the other way. On the % scale 0 is the no-effect control and ±100 the full control effect.

SMILES	HCV inh	HCMV antiviral	Pf growth 96h	Pf growth 48h
CC(=O)Nc1ccc(CNc2nc(NC(C)C)nc3cc(-c4ccccc4)sc23)cc1	x	-98*	x	x
O=C(NN=Cc1cccc(O)c1O)c1ccccc1	x	-94*	x	x
CCOc1ccc(-c2cc(C(=O)NCCCOC)c3c(-c4ccc(CC)cc4)[nH]nc3n2)cc1	x	-21	x	x
COc1ccccc1CNC(=O)c1ccc2c(c1)nc(C)n2-c1cccc(C)c1	x	-14	x	x
Cc1ccc(-c2ccc(C#N)c(=O)n2CC(=O)N(C)C)cc1	-1%	-70*	0%	-25%
O=C(Nc1ccc(Cl)c(S(=O)(=O)N2CCOCC2)c1)c1ccccn1	-29%	-17	-24%	-20%
CCN(CC)S(=O)(=O)c1cc(NC(=O)COC(=O)c2c(C)noc2C)ccc1C	14µM*	2	u	u
FC(F)(F)c1cccc(CC2CN(Cc3ccccc3)Cc3ccccc3N2c2cc(Cl)cc(Cl)c2)c1 (stereo unspecified)	x	-98*	x	x
COC(=O)c1ccc(NC(=O)N2CCN(c3nnc(C)c4c(C)n(-c5ccccc5)nc34)CC2)cc1	x	-8	x	x
COC(=O)c1c(NC(=O)Cc2coc3cc(C)ccc23)sc2c1CCC2	x	2	x	x
COc1ccc(OCC(=O)Nc2cc(-c3nn(C)c(=O)c4ccccc34)ccc2N2CCOCC2)cc1	u	22	5.9µM*	u
CCCc1nnc(NC(=O)c2nc(S(=O)(=O)Cc3ccc(C)cc3)ncc2Cl)s1	u	-107*!	u	11%
O=C(Nc1ccc(Oc2cccnc2)cc1)C1CCN(Cc2ccc(F)cc2)CC1	u	-25	11%	u
COc1cccc2cc(-c3nc(Nc4cccc(C)c4)sc3C)c(=O)oc12	x	-13	x	x
CCOC(=O)N1CCc2c(sc(NC(=O)CCS(=O)(=O)c3ccccc3)c2C(N)=O)C1	u	-33	15µM*	u
CCCC(=O)N1CC2(CCN(C(C)=O)CC2)c2c(n(C)c3cc(OC)ccc23)[C@H]1CO	x	12	x	x
COc1cc2c(c3c1c(=O)c1cccc(F)c1n3C)C=CC(C)(C)O2	x	-13	x	x
Nc1nc2sc3c(c2c(=O)s1)CCCC3	-5%	-3	0%	65%
COc1ccc(NC(=O)CN(C)C(=O)CCSc2ccc(C)cc2)cc1	-1%	-8	u	u
COc1cc(OC)c(OC)cc1CNc1sc2c(c1C(=O)Nc1ccccc1OC)CCC2	x	7	x	x
Cc1ccc(C2C=C(c3ccccc3)Nc3ncnn32)cc1 (stereo unspecified)	-2%	-22	x	x
COc1cc(/C=C/c2cccc[n+]2C)ccc1OCC(=O)Nc1ccccc1	-8%	-29	0%	1µM*
CC1(C)CC(=O)C=C(NC2CCCCCC2)C1	8%	19	12µM*	u
CN(C)CCNC(=O)C1CCN(Cc2cc3ccccc3n2Cc2ccccc2)CC1	x	-101*	x	x
CN(CC(=O)Nc1cccc(F)c1)C(=O)c1cn(-c2ccccc2)nc1-c1ccc(Cl)cc1	u	u	u	15µM*
SMILES	HCV inh	HCMV antiviral	Pf growth 96h	Pf growth 48h
Cc1ccc(C=C2C(=O)c3ccccc3C2=O)s1	10%	1	12µM*	x
COc1cccc(NC(=O)CCc2nnc3ccc(N4CCN(c5cccc(OC)c5)CC4)nn23)c1	3%	x	u	u
CC(C)(C)N(Cc1ccccc1)C(=O)COC(=O)C1CCN(c2ccc(C(F)(F)F)cn2)CC1	3%	0	u	10µM*
COc1cc(CNc2cccc(C(=O)O)c2)cc(Br)c1OCC(=O)NC(C)(C)C	4%	79	12µM*	6%
Cc1ccccc1-n1nnnc1SCC(C)C	u	-36	-4%	12%
COc1cc(Br)c(CCNC(=O)c2ccco2)cc1OC	-9%	-17	u	5.2µM*
COc1cc(NC(=S)NCCc2ccc(S(N)(=O)=O)cc2)c(OC)cc1Cl	-21%	-61*	u	37%[5.75 µM]
COc1cccc(NC(=O)CN(C)CC(=O)c2c(C)[nH]c3ccccc23)c1	-24%	2	12µM*	u
Cc1cc2oc(C(=O)Nc3ccc(S(=O)(=O)Nc4ncccn4)cc3)cc(=O)c2cc1C	x	5	x	x
CCOC(=O)C1CCCN(C(=O)c2cc(S(=O)(=O)N3CCCCC3)ccc2Cl)C1 (stereo unspecified)	u	-16	10µM*	u
COc1ccc(/C=C/C(=O)c2c(C)cc(C)[nH]c2=O)c2ccccc12	11µM*	-100*	u	u
COc1cc(Cl)c(C)cc1NC(=O)c1cnc(N2CCCCC2)c2ccccc12	x	1	x	x
Cc1ccc(NC(=O)CN2C(=O)COc3ccc(S(=O)(=O)NC4CCCC4)cc32)cc1N(C)C	x	-5	x	x
COc1ccc(-c2nc3c(c(=O)[nH]c(=O)n3Cc3ccccc3)n2CCO)cc1	-10%	2	24%	-5%
C=CCCN(C1CCCC1)S(=O)(=O)c1ccccc1Br	-29%	-22	15µM*	u
CCOc1ccccc1CNC(=O)C1CCN(c2nn3cc(-c4ccc(F)cc4)nc3s2)CC1	x	+	x	x
O=S(=O)(c1ccc2[nH]c3c(c2c1)CCCC3)N1CCN(c2cccc(C(F)(F)F)c2)CC1	x	-13	x	x
Cc1noc(C(=O)Nc2cccc(Cl)c2)c1Cl	-11%	52	9.3µM*	109%
Nc1cc(-c2ccc(Br)cc2)nn1Cc1ccccc1	1.3µM*	-77*	13%	15%
COc1ccc(S(=O)(=O)NCCc2nnc3ccc(SCC(=O)Nc4cc(C)cc(C)c4)nn23)cc1	x	3	x	x
Cc1ccccc1Sc1ccc([N+](=O)[O-])cn1	-22%	-2	x	x
Cc1ccc(OCC(=O)NNC(=O)CCC(=O)NCc2ccccc2)cc1	-12%	-15	u	-10%
O=c1c2oc3ccccc3c2n(Cc2ccccc2Cl)c(=O)n1Cc1ccc2c(c1)OCO2	x	-4	x	x
COc1ccc(C2=NCC(=S)Nc3ccc(Cl)cc32)cc1Cl	-13%	-63*	u	u
COc1ccc(CNC(=O)c2cc3c(=O)n(C)c4ccccc4c3n2C)cc1	x	2	x	x
O=C(NC1CCCCC1)c1ccc(CSc2nc3cccnc3n2Cc2ccc(F)cc2)cc1	x	-1	x	x
